Most compounds without a hit are left out; they make up all but 1.6% or so of the library.
KCNQ2 inh: rat KCNQ2 potassium channel inhibitors, primary screen, cell-based, CHO-K1, FluxOR thallium flux, B-score | Potassium voltage-gated channel subfamily KQT member 2 (Rattus norvegicus), O88943 | 20 min; active compounds read low | B-score at 10 µM | 1.1% of 310,000 active | AID 2156, 2009;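 active = fluorescence ratio B-score at most minus 3 library SDs, with starting brightness B-score within 2 library SDs, cut at about -5.5 in these data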
KCNQ2 enhance: potentiators of rat KCNQ2 potassium channel; Potassium voltage-gated channel subfamily KQT member 2 (Rattus norvegicus), O88943; CHO-K1 KCNQ2, FluxOR thallium flux fluorescence; active compounds read high; B-score at 10 µM; 0.54% of 310,000 active;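 active = fluorescence ratio B-score at least 3 SD of library B-scores, with initial fluorescence B-score within 3 of them, cut at about 5.3 in these data; same plate scores as AID 2156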;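 also: B-score of peak minus minimum over baseline fluorescence ratio after K+ and Tl+ stimulus; positive B-score means potentiation of KCNQ2 with more thallium influx and brighter signal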
Kir21 conf inh: mouse Kir2.1 channel blockers, retest, confirmation, cell-based, FluxOR thallium flux, duplicate | 41% of 2,300 active | AID 2032, 2009 | Tl flux remaining, % of negative control (active compounds read low), % at 10 µM | Kir2.1-expressing cells, FluxOR thallium flux fluorescence; active compounds read low | shares compounds with KCNQ2 enhance;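 active = Primary-screen hit whose thallium flux fell at least 3 control SD below untreated wells in both duplicates, with normal baseline fluorescence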
HEK293 Tl flux: alters thallium flux in parental HEK293 cells, Kir2.1 counter-screen. shares compounds with KCNQ2 enhance. FluxOR thallium flux fluorescence; 0% = unstimulated blank wells. FluxOR signal as % of negative control (100 = no effect), % at 10 µM. 19% of 2,300 active. AID 2105;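 active = dye signal at least 3 control SD above or below untreated wells in both duplicates, raw fluorescence within 3, either direction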;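 also: percent is based on the flux ratio of peak minus minimum fluorescence over baseline F0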
CHO-K1 Tl ctr: nonspecific thallium flux increase in parental CHO-K1, confirmation, counter-screen for KCNQ2 potentiator project, cell-based, FluxOR thallium flux, duplicate. shares compounds with KCNQ2 enhance. parental CHO-K1 cells, FluxOR thallium flux fluorescence; zero = vehicle mean+3SD, 100% = vehicle-minus-blank window. activity increase over 3SD of controls, % at 10 µM. 43% of 1,200 active. AID 2282, 2010;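 active = signal rise of at least 3 SD above the untreated control mean, in both duplicate wells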;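 also: counter screen of KCNQ2 potentiator hits so any rise reflects channel-independent effects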
KCNQ1 pot spec: human KCNQ1 channel potentiation off-target, confirmation, selectivity assay for KCNQ2 potentiator project, cell-based, CHO, FluxOR thallium flux; AID 2283, 2010; activation over 3SD threshold, % at 10 µM; CHO KCNQ1 stable, FluxOR thallium flux fluorescence; beyond 3SD, as % of vehicle-control signal; shares compounds with KCNQ2 enhance; 28% of 1,200 active;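 active = fluorescence ratio rise of at least 3 SD of vehicle wells above their mean, in both replicate wells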
Target sequence (P51787 whole entry, looked up): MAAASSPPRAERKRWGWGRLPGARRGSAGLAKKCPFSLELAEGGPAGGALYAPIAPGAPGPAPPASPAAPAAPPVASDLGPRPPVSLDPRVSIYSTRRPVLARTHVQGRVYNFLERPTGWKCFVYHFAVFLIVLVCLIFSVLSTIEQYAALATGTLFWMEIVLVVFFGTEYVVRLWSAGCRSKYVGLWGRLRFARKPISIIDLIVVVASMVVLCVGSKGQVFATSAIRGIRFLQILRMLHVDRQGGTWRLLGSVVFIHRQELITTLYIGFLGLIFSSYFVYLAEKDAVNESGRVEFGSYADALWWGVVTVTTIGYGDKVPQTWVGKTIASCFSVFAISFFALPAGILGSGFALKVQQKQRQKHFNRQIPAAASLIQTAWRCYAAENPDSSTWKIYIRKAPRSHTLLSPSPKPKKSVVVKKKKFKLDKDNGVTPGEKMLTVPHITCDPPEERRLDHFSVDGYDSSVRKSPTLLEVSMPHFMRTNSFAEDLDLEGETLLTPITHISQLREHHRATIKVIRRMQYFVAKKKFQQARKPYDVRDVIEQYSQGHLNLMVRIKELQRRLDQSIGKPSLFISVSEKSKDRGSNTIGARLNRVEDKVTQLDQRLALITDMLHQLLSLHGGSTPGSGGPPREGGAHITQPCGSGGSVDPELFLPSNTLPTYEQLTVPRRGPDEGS
KCNQ2 pot conf: rat KCNQ2 channel potentiators, confirmation, cell-based, CHO, FluxOR thallium flux, duplicate; CHO-KCNQ2 cells, FluxOR thallium flux fluorescence; potentiation, less the hit threshold, % at 10 µM; shares compounds with KCNQ2 enhance; 68% of 1,200 active;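 active = fluorescence ratio rising 3 SD or more over the vehicle control mean in both replicates, plus primary screen hit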;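 also: peak minus minimum thallium fluorescence divided by baseline after K/Tl stimulus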
Kir2-1 sel: mouse Kir2.1 channel activation off-target, confirmation, selectivity assay for KCNQ2 potentiator project, cell-based, HEK293, FluxOR thallium flux | shares compounds with KCNQ2 enhance | HEK293 Kir2.1, FluxOR thallium flux fluorescence | activity over 3SD threshold, % at 10 µM | 2% of 1,200 active | AID 2345, 2010;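 active = fluorescence ratio rise of at least 3 SD above the vehicle-control mean, seen in both replicates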
KCNQ2 W236L MoA: potentiators of retigabine-insensitive KCNQ2 W236L, mechanism study for KCNQ2 potentiator project, cell-based, rat KCNQ2 W236L, CHO, automated patch clamp; shares compounds with KCNQ2 enhance; automated patch clamp current; current increase over 3SD of negative controls (%), active compounds read high, % at 25 µM; 10% of 940 active;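 active = current increase at least 3 SD of the untreated controls above them in both duplicate recordings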
Hits are given with their value; . = inactive; / = not tested or not shown.

SMILES	KCNQ2 inh	KCNQ2 enhance	Kir21 conf inh	HEK293 Tl flux	others
CCCc1nnc(NC(=O)c2nc(S(=O)(=O)Cc3cccc(C)c3)ncc2Cl)s1	.	14.9	/	/	CHO-K1 Tl ctr=.;KCNQ1 pot spec=.;KCNQ2 pot conf=99.0;Kir2-1 sel=.;KCNQ2 W236L MoA=34.5%
CC1CN(C(=O)CCC(=O)NCCCN2CCN(Cc3ccccc3)CC2)c2cc(Cl)ccc2O1 (stereo unspecified)	.	/	61%	.
CCC(C)N(C(=O)COC(=O)CNC(=O)c1sc2ccccc2c1Cl)C1CCS(=O)(=O)C1 (stereo unspecified)	.	.	/	/
Cc1cc(C)n(-c2ccc(C(=O)NCc3ccc(F)cc3)cc2)n1	.	.	22%	.
CCCCOc1ccc(CCC(=O)N/N=C/c2ccco2)cc1	.	9.1	.	.	CHO-K1 Tl ctr=47;KCNQ1 pot spec=65;KCNQ2 pot conf=33;Kir2-1 sel=.;KCNQ2 W236L MoA=.
CN(C(=O)CN(C)S(=O)(=O)c1ccc(F)cc1)c1c(N)n(Cc2ccccc2)c(=O)[nH]c1=O	.	/	/	/
O=S(=O)(Nc1ccccc1N1CCOCC1)c1ccc(F)c(Cl)c1	.	/	46%	.
O=C(CCNS(=O)(=O)c1ccc(Br)s1)NCc1ccc(F)cc1	.	.	/	/
Cc1ccc(C)c(/C=C/C(=O)c2ccccc(=O)c2O)c1	.	18	.	144%	CHO-K1 Tl ctr=33;KCNQ1 pot spec=36;KCNQ2 pot conf=.;Kir2-1 sel=.;KCNQ2 W236L MoA=.
CCC(C)c1ccc(NC(=S)NC2CCN(Cc3ccccc3)CC2)cc1 (stereo unspecified)	.	/	/	/
CCOC(=O)N1CCC(NC(=O)c2ccccc2C(=O)O)CC1	.	.	/	/
CCCCOC1(c2ccccc2)OC(=O)c2ccccc21 (stereo unspecified)	.	/	/	/
COc1ccc(N2CC(C(=O)Nc3ccccc3N3CCCC3)CC2=O)c(OC)c1 (stereo unspecified)	.	/	/	/
Cc1nc2ccc([N+](=O)[O-])cc2c(=O)n1Cc1ccccc1Br	.	/	/	/
COc1ccc(CCC(C)N(C)Cc2ccccc2)cc1 (stereo unspecified)	.	.	/	/
CCCc1nc(SCC(=O)N2CCC(C)CC2)c2c(=O)n(C)c(=O)n(C)c2n1	.	25	.	.	CHO-K1 Tl ctr=.;KCNQ1 pot spec=.;KCNQ2 pot conf=141;Kir2-1 sel=.;KCNQ2 W236L MoA=.
CCOC(=O)c1ccc(NC(=O)Cn2c(-c3nonc3N)nc3ccccc32)cc1	.	.	/	/
COc1ccc(CN2CCCC(C(=O)c3ccc4c(c3)OCO4)C2)c(F)c1 (stereo unspecified)	.	/	56.5%	.
CCOc1ccccc1NC(=O)COC(=O)C1CC(=O)N(c2c(C)cccc2C)C1 (stereo unspecified)	.	/	/	/
Cc1ccccc1N(CC(=O)NCC1CCCO1)C(=O)CNS(=O)(=O)c1ccc(F)cc1 (stereo unspecified)	.	.	/	/
COc1cc(OC)cc(C(=O)NNC(=O)C(=O)Nc2cc(OC)c(Cl)cc2OC)c1	.	9.3	.	182.5%	CHO-K1 Tl ctr=.;KCNQ1 pot spec=.;KCNQ2 pot conf=.;Kir2-1 sel=.;KCNQ2 W236L MoA=.
CCN(CC)c1ccc(/C=C/C(=O)c2cccnc2)cc1	.	/	/	/
CCOC(=O)C1CCCN(CCc2ccccc2)C1 (stereo unspecified)	.	.	/	/
CCOc1ccc(/C=N/Nc2nc(C)cs2)c(O)c1	.	/	/	/
CSc1nnc(NC(=O)c2nc(S(=O)(=O)Cc3cccc(C)c3)ncc2Cl)s1	.	13.4	/	/	CHO-K1 Tl ctr=.;KCNQ1 pot spec=4.6;KCNQ2 pot conf=83.6;Kir2-1 sel=.;KCNQ2 W236L MoA=35.3%
SMILES	KCNQ2 inh	KCNQ2 enhance	Kir21 conf inh	HEK293 Tl flux	others
C/C(=N\NC(=O)c1c[nH]c2ccccc12)c1ccccn1	.	/	/	/
O=C(Nc1ccc(OCc2ccccc2)cc1)c1cccnc1	.	.	/	/
CCNC(=S)/N=C(/Nc1ccccc1)Nc1nc(C)cc(C)n1	.	.	.	.
COc1ccccc1-c1nnc(C2CCN(S(=O)(=O)c3ccccc3[N+](=O)[O-])CC2)o1	.	/	/	/
COCCN(C(=S)Nc1ccc(OC)cc1)C(C)c1cccs1 (stereo unspecified)	.	.	/	/
Cc1ccc(Nc2cc(C)nc3c(C)cccc23)cc1	.	.	35.5%	.
CCn1c(=O)c(C(=O)NCCc2ccc(Cl)cc2)c(O)c2ccccc21	.	.	/	/
O=C(/C=C/c1ccccc1Cl)Nc1ccccc1	.	/	/	/
CSc1nc(C(C)C)ccc1CNC(=O)CC(C)c1ccccc1 (stereo unspecified)	.	29.6	.	.	CHO-K1 Tl ctr=.;KCNQ1 pot spec=35.3;KCNQ2 pot conf=111.6;Kir2-1 sel=.;KCNQ2 W236L MoA=.
Cc1ccccc1NC(=O)Cc1nnc(SCC(=O)NC2=NCCS2)n1C	.	/	/	/
N#Cc1c(-c2cccs2)nc(SCc2ccc(Cl)cc2)[nH]c1=O	.	6.1	.	60%	CHO-K1 Tl ctr=4.4;KCNQ1 pot spec=18;KCNQ2 pot conf=15;Kir2-1 sel=.;KCNQ2 W236L MoA=.
O=[N+]([O-])c1ccc(O)c2cccnc12	.	.	/	/
O=C(Cc1cn(-c2ccccc2)nc1-c1ccccc1)N1CCCCC1	.	/	/	/
COc1ccc(Br)cc1-c1noc(-c2ccccc2)n1	.	/	/	/
COc1cc(NC(=O)COC(=O)CCOc2ccc(C)cc2)cc(OC)c1	.	.	/	/
Cc1ccc(-c2csc(N3C(=N)SCC3=O)n2)cc1	.	.	/	/
O=C(Nc1cc(Sc2nc3ccccc3s2)cc([N+](=O)[O-])c1)c1ccccc1	.	/	/	/
Cc1ccc2c(c1)C(c1ccccc1)N(C(=O)CC(C)C)CC(=O)N2 (stereo unspecified)	.	.	/	/
O=C(/C=C/c1ccc(Cl)cc1)N1CCN(c2c(Cl)cccc2[N+](=O)[O-])CC1	.	/	/	/
COc1ccc(NC(=O)C(=O)NNC(=O)c2cccs2)c(OC)c1	.	8.55	.	240.0%	CHO-K1 Tl ctr=.;KCNQ1 pot spec=19.1;KCNQ2 pot conf=6.9;Kir2-1 sel=.;KCNQ2 W236L MoA=.
O=C(CCc1cnccn1)NC1CCCc2c1cnn2-c1ccc(F)cc1F (stereo unspecified)	.	.	/	/
CC(C)c1nnc(NC(=O)c2nc(S(=O)(=O)Cc3ccc(F)cc3)ncc2Cl)s1	.	11.3	.	.	CHO-K1 Tl ctr=.;KCNQ1 pot spec=.;KCNQ2 pot conf=58.1;Kir2-1 sel=.;KCNQ2 W236L MoA=28.3%
Cc1nc(N2CCN(Cc3ccccc3)CC2)nc2c1C(=O)CC(C)C2 (stereo unspecified)	.	/	65%	.
CCc1nc(C)cn1S(=O)(=O)c1cc(Br)c(C)cc1OC	.	/	35%	.
Cc1ccccc1OCC(O)CN1CCN(CCN2C(=O)c3cccc4cccc(c34)C2=O)CC1 (stereo unspecified)	.	/	/	/
COc1ccc(C(=O)Nc2ccc3cn[nH]c3c2)c(OC)c1	.	/	/	/
Cc1ccc(S(=O)(=O)N2CCN(C(=O)c3c(-c4ccccc4)noc3C)CC2)c(C)c1	.	/	/	/
S=c1nc(-c2ccccc2)n(-c2ccccc2)[nH]1	.	.	/	/

From PubChem
